The supplement of paper PMC9694430

Columns and labels:
Experiment in all cases: thermal shift delta Tm vs DMSO control; higher = stronger stabilization (binding)
Settings in all cases: 12.5 µM; protein concentration 2 µM
LOC_OS01G01410-cb001 = test system: LOC_OS01G01410-cb001
Procedure, shortened: (§1)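 Heating from 25°C to 95°C at 0.05°C/s, fluorescence was recorded for 19.5 μl wells of 2 μM E. coli-expressed, purified rice kinase domain in 100 mM potassium phosphate pH 7.5, 150 mM NaCl, 10% glycerol and 5 × SYPRO Orange with compound in DMSO. Boltzmann fits gave melting temperatures for this differential scanning fluorimetry assay. The shift reported is the mean of three replicates against the DMSO-only protein.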

LOC_OS01G02750-cb003 = test system: LOC_OS01G02750-cb003
Procedure, shortened: as §1

LOC_OS01G10900-cb004 = test system: LOC_OS01G10900-cb004
Procedure, shortened: as §1

LOC_OS01G13800-cb001 = test system: LOC_OS01G13800-cb001
Procedure, shortened: as §1

LOC_OS01G14860-cb001 = test system: LOC_OS01G14860-cb001
Procedure, shortened: as §1

LOC_OS01G21960-cb002 = test system: LOC_OS01G21960-cb002
Procedure, shortened: as §1

LOC_OS01G39600-cb002 = test system: LOC_OS01G39600-cb002
Procedure, shortened: as §1

LOC_OS01G48390-cb002 = test system: LOC_OS01G48390-cb002
Procedure, shortened: as §1

LOC_OS01G51400-cb002 = test system: LOC_OS01G51400-cb002
Procedure, shortened: as §1

LOC_OS01G52050-cb004 = test system: T1, LOC_OS01G52050-cb004
T1 sequence (whole entry): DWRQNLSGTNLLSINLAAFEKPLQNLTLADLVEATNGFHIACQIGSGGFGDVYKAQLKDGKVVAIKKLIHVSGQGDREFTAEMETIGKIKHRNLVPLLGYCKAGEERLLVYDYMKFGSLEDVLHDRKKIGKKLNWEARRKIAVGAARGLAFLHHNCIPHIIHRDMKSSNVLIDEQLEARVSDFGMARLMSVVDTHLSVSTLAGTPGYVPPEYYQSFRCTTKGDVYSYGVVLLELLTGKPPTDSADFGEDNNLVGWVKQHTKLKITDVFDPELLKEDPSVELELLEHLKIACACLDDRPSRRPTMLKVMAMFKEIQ
Procedure, shortened: as §1
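Further: purified Escherichia coli-expressed rice kinase domain construct.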

Structure (SMILES)	thermal shift delta Tm (LOC_OS01G01410-cb001) [°C]	thermal shift delta Tm (LOC_OS01G02750-cb003) [°C]	thermal shift delta Tm (LOC_OS01G10900-cb004) [°C]	thermal shift delta Tm (LOC_OS01G13800-cb001) [°C]	thermal shift delta Tm (LOC_OS01G14860-cb001) [°C]	thermal shift delta Tm (LOC_OS01G21960-cb002) [°C]	thermal shift delta Tm (LOC_OS01G39600-cb002) [°C]	thermal shift delta Tm (LOC_OS01G48390-cb002) [°C]	thermal shift delta Tm (LOC_OS01G51400-cb002) [°C]	thermal shift delta Tm (LOC_OS01G52050-cb004) [°C]
C[C@H](NC(=O)c1c(N)nn2cccnc12)c1cc2cccc(C#Cc3cnn(C)c3)c2c(=O)n1-c1ccccc1	-0.14	1.49	-0.2	0	0.51	0.17	0.28	0.19	0.28	2.08
CN1CC[C@H](c2c(O)cc(O)c3c(=O)cc(-c4ccccc4Cl)oc23)[C@H](O)C1 [Flavopiridol (Alvocidib)]	0.72	0.39	0.16	0.35	4.54	1.94	1.37	0.03	-0.2	0.8
C[C@@H]1CN(C(=O)c2ccc(NC(=O)c3cc(O[C@H](C)c4c(Cl)ccc(F)c4Cl)c(N)nn3)cc2)C[C@H](C)N1 [Ensartinib (X-396)]	2.83	1.44	2.67	-0.39	0.08	0.04	0.4	5.02	-0.19	3.28
CC(C)c1ccc2oc3nc(N)c(C(=O)O)cc3c(=O)c2c1 [Amlexanox]	0.99	0.05	0.62	-0.62	0.4	-0.2	2.5	-0.03	0.2	1.26
C[C@@H](Oc1cc(-n2cnc3ccc(CN4CCN(C)CC4)cc32)sc1C(N)=O)c1ccccc1C(F)(F)F	0.17	0.34	3.48	0.56	0.12	1.19	0.33	0.1	-0.17	0.53
Cc1[nH]c(/C=C2\C(=O)Nc3ccc(S(=O)(=O)Cc4c(Cl)cccc4Cl)cc32)c(C)c1C(=O)N1CCC[C@@H]1CN1CCCC1	1.92	1.5	0.36	0.4	0.57	0.17	3.39	0.38	-0.1	0.18
CCOc1cn(-c2ccc(F)cc2C)nc1C(=O)Nc1ccc(Oc2ccnc3cc(OC)c(OC)cc23)c(F)c1	0.08	1.86	0.01	-0.07	0.5	-0.29	0.58	0.48	0.45	2.08
CCOc1cc2ncc(C#N)c(Nc3ccc(F)c(Cl)c3)c2cc1NC(=O)/C=C/CN(C)C [Pelitinib (EKB-569)]	0.85	0.32	1.14	0.55	4.99	1.49	4.78	0.69	0.03	3.13
CN1CCC(COc2cnc(-c3cccc(Cn4nc(-c5cccc(C#N)c5)ccc4=O)c3)nc2)CC1	0.33	0.27	0.17	-0.5	0.03	0.05	0.63	0.2	0.24	0.04
